PubChem BioAssay (NCI)
Where “and” joins values, the source holds several entries; their conditions need not be identical. Equal values may be shown once. The panel holds about 83,000 compounds, 20% with a hit somewhere; the sample as a whole holds those more often.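 Treatment: one concentration, 48 hours, 96-well format. Scoring: percent growth, with anything below 10 considered active.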 Where a structure was tested more than once in an assay, its records may differ in their call. Calls of active or inactive are those of the source.

What was measured:
Test in all cases: NCI-60 one-dose screen, 48 h (100 = growth as untreated, 0 = no growth, -100 = all killed)
Settings in all cases: 10 µM unless noted
HCT-15 colon = system: HCT-15 colon
HT29 colon = system: HT29 colon
SNB-75 CNS = system: SNB-75 CNS
SNB-19 CNS = system: SNB-19 CNS
U251 CNS = system: U251 CNS
PC-3 prostate = system: PC-3 prostate
SK-MEL-5 melanoma = system: SK-MEL-5 melanoma
UACC-62 melanoma = system: UACC-62 melanoma
LOX IMVI melanoma = system: LOX IMVI melanoma
SK-MEL-28 melanoma = system: SK-MEL-28 melanoma
SK-MEL-2 melanoma = system: SK-MEL-2 melanoma
EKVX NSCLC = system: EKVX NSCLC
SN12C renal = system: SN12C renal
UO-31 renal = system: UO-31 renal
TK-10 renal = system: TK-10 renal
ACHN renal = system: ACHN renal
CAKI-1 renal = system: CAKI-1 renal
A498 renal = system: A498 renal
MOLT-4 leukemia = system: MOLT-4 leukemia
CCRF-CEM leukemia = system: CCRF-CEM leukemia

| Compound | growth (HCT-15 colon) | growth (HT29 colon) | growth (SNB-75 CNS) | growth (SNB-19 CNS) | growth (U251 CNS) | growth (PC-3 prostate) | growth (SK-MEL-5 melanoma) | growth (UACC-62 melanoma) | growth (LOX IMVI melanoma) | growth (SK-MEL-28 melanoma) | growth (SK-MEL-2 melanoma) | growth (EKVX NSCLC) | growth (SN12C renal) | growth (UO-31 renal) | growth (TK-10 renal) | growth (ACHN renal) | growth (CAKI-1 renal) | growth (A498 renal) | growth (MOLT-4 leukemia) | growth (CCRF-CEM leukemia) |
| --- | --- | --- | --- | --- | --- | --- | --- | --- | --- | --- | --- | --- | --- | --- | --- | --- | --- | --- | --- | --- |
| CCN(CC)CCNc1ccc(C)c2sc3ccccc3c(=O)c12 (tested in a mixture with another compound) | 14.5% (inactive) and 14.2% (inactive) | 1.12% (active) and 10.8% (inactive) | 25.6% (inactive) and 51% (inactive) | 41.1% (inactive) and 26.3% (inactive) | 18.4% (inactive) and 15.1% (inactive) | 50.4% (inactive) and 35.3% (inactive) | -85.6% (active) and -91.5% (active) | -68.8% (active) and -47.5% (active) | -17% (active) and -40.3% (active) | -3.67% (active) and -6.09% (active) | 59.2% (inactive) and 86.4% (inactive) | 68.6% (inactive) and 86.6% (inactive) | 35.1% (inactive) and 36.4% (inactive) | -4.88% (active) and 2.67% (active) | 23.1% (inactive) and 50% (inactive) | 16.7% (inactive) and 10.4% (inactive) | 22.4% (inactive) and 29.9% (inactive) | 102% (inactive) and 75.7% (inactive) | 8.98% (active) and 26.9% (inactive) |  |
| CN(C)c1ccc2nc3ccc(=[N+](C)C)cc-3sc2c1 | 28.5% (inactive) and 36.7% (inactive) | 26.6% (inactive) and 19.8% (inactive) and 74.9% (inactive) | 49.4% (inactive) and 90.2% (inactive) | 24.7% (inactive) and 23% (inactive) and 39.5% (inactive) | 3.44% (active) and -10.6% (active) and 8.51% (active) | 13.7% (inactive) and 19.8% (inactive) and 32.8% (inactive) | -85.2% (active) and 5.71% (active) and 13.6% (inactive) | -19.7% (active) and 7.25% (active) and 56.5% (inactive) | 7.11% (active) and 5.63% (active) and 34.6% (inactive) | 20% (inactive) and 45.9% (inactive) and 75% (inactive) | 20% (inactive) and 47.3% (inactive) and 79.6% (inactive) | 41.7% (inactive) and 46.9% (inactive) | 24.3% (inactive) and 12.5% (inactive) and 9.23% (active) | 62.3% (inactive) and 57.2% (inactive) and 78.6% (inactive) | 58.1% (inactive) and 73.9% (inactive) and 110% (inactive) | 24.6% (inactive) and 24.4% (inactive) and 83% (inactive) | 30.9% (inactive) and 23.4% (inactive) and 83.2% (inactive) |  |  | 2.85% (active) and 26.7% (inactive) and 24% (inactive) |
| Cc1ccc(-c2noc(CC(=O)c3ccc([N+](=O)[O-])cc3)n2)cc1 | 98.3% (inactive) | 101% (inactive) | 94.6% (inactive) | 106% (inactive) | 96.8% (inactive) | 98.6% (inactive) | 91.6% (inactive) | 91.1% (inactive) | 89.5% (inactive) | 105% (inactive) | 110% (inactive) | 95.9% (inactive) | 94.1% (inactive) | 89.6% (inactive) | 115% (inactive) | 103% (inactive) | 97.1% (inactive) | 86.7% (inactive) | 90.5% (inactive) | 96.7% (inactive) |
| CCOc1ccc2cc(-c3nn(CC4CCN(C)CC4)c4ncnc(N)c34)ccc2c1 | 76% (inactive) and 29.8% (inactive) | 69.2% (inactive) and 9.92% (active) | 50% (inactive) and 33.9% (inactive) | 92.8% (inactive) and 68.3% (inactive) | 83.8% (inactive) and 43.3% (inactive) | 85.8% (inactive) and 51.5% (inactive) | 87.2% (inactive) and -65.2% (active) | -24.5% (active) | 77.7% (inactive) and 6.18% (active) | 97.1% (inactive) and -58.3% (active) | 108% (inactive) | 101% (inactive) and 56.5% (inactive) | 83.7% (inactive) | 60.7% (inactive) and 62.9% (inactive) | 70.9% (inactive) and 77.8% (inactive) | 96.5% (inactive) and 53.9% (inactive) | 87.6% (inactive) and 85.5% (inactive) | 74% (inactive) and 23.7% (inactive) | 70.1% (inactive) and -4.41% (active) | 90.7% (inactive) and 3.75% (active) |
| CC(=O)Nc1cc(S(=O)(=O)O)cc2cc(S(=O)(=O)O)c(N=Nc3ccccc3)c(O)c12 | 116% (inactive) and 111% (inactive) | 118% (inactive) and 92.2% (inactive) | 92.8% (inactive) and 98.1% (inactive) | 110% (inactive) and 99.9% (inactive) | 110% (inactive) and 101% (inactive) | 88.3% (inactive) and 94.9% (inactive) | 99.4% (inactive) | 108% (inactive) and 92.2% (inactive) | 103% (inactive) and 98.7% (inactive) | 119% (inactive) and 116% (inactive) | 116% (inactive) and 88.7% (inactive) | 115% (inactive) and 113% (inactive) | 106% (inactive) and 98.4% (inactive) | 94.2% (inactive) and 83.2% (inactive) | 110% (inactive) and 98.4% (inactive) | 106% (inactive) and 108% (inactive) | 99.6% (inactive) | 102% (inactive) and 92.4% (inactive) | 111% (inactive) and 94.7% (inactive) | 97.5% (inactive) and 90.8% (inactive) |
| CC(C(=O)O)n1cc(C#N)c(=O)[nH]c1=O (stereo unspecified) | 104% (inactive) and 102% (inactive) | 110% (inactive) and 104% (inactive) | 83.7% (inactive) and 76.9% (inactive) | 107% (inactive) and 101% (inactive) | 111% (inactive) and 107% (inactive) | 95.3% (inactive) | 105% (inactive) and 102% (inactive) | 103% (inactive) and 99.7% (inactive) | 110% (inactive) and 98.6% (inactive) | 110% (inactive) | 120% (inactive) and 102% (inactive) | 95.6% (inactive) and 110% (inactive) | 98.6% (inactive) and 96.1% (inactive) | 81.3% (inactive) and 82.4% (inactive) | 112% (inactive) and 110% (inactive) | 100% (inactive) and 96.5% (inactive) | 86.5% (inactive) and 93.1% (inactive) | 107% (inactive) | 90% (inactive) and 107% (inactive) | 91.6% (inactive) and 103% (inactive) |
| Oc1c(CN2CCCCC2)ccc2cccnc12 | 33.6% (inactive) and 30.3% (inactive) | 66.6% (inactive) and 28.6% (inactive) | 82.5% (inactive) and 85.6% (inactive) | 65.9% (inactive) and 74.1% (inactive) | 41.8% (inactive) and 38.7% (inactive) | 52.1% (inactive) and 39% (inactive) | 45% (inactive) and -25.6% (active) | 46% (inactive) and 45.6% (inactive) | 27.3% (inactive) and 44.1% (inactive) | 85.2% (inactive) and 85.7% (inactive) | 96.9% (inactive) and 82.4% (inactive) | 71.3% (inactive) | 58.2% (inactive) and 59.2% (inactive) | 8.37% (active) and -0.287% (active) | 40.8% (inactive) and 48.7% (inactive) | 7.15% (active) and 9.28% (active) | 2.08% (active) | 61.4% (inactive) and 62.9% (inactive) | 38.2% (inactive) and 36% (inactive) |  |
| Cc1cc(O)c2c(c1)C(=O)c1cc(O)cc(O)c1C2=O | 98.9% (inactive) and 92.2% (inactive) | 105% (inactive) and 99.6% (inactive) | 88% (inactive) and 86.7% (inactive) | 82.5% (inactive) and 94.2% (inactive) | 92.1% (inactive) and 88.1% (inactive) | 67% (inactive) and 77.9% (inactive) | 48.9% (inactive) and 59.9% (inactive) | 60.7% (inactive) and 83.6% (inactive) | 84.6% (inactive) and 86.5% (inactive) | 87.7% (inactive) | 94.9% (inactive) and 85.1% (inactive) | 68% (inactive) and 77.3% (inactive) | 86.1% (inactive) and 91.1% (inactive) | 76.6% (inactive) and 71.2% (inactive) | 104% (inactive) and 95.4% (inactive) | 87.8% (inactive) and 88.8% (inactive) | 72.2% (inactive) and 95.2% (inactive) | 82.7% (inactive) and 75.8% (inactive) | 101% (inactive) and 85.9% (inactive) | 82.5% (inactive) and 80% (inactive) |
